According to publication PMC4552634, “A New Set of Chemical Starting Points with Plasmodium falciparum Transmission-Blocking Potential for Antimalarial Drug Discovery” (PLoS ONE, 2015):
Among all 13,000 compounds or so, about 3,200 (25%) showed an effect of 50% or more. This is one part of the list.

What follows are compounds tested on P. falciparum stage V gametocytes. Details: 48 h, 5 µM; inhibitor.
Parameters: BacTiter-Glo ATP luminescence viability of purified stage V gametocytes in 384-well plates, per cent inhibition versus DMSO

| SMILES | % Inhibition [%] |
| --- | --- |
| CC(C)(CNC(=O)C1CCN(CCOc2ccc(Cl)cc2)CC1)c1nc(-c2ccc(Cl)c(O)c2)c(-c2ccncc2)[nH]1 [TCMDC-141124] | -30.29 |
| CCc1c(CCNCCCC(C)CCNCCc2ccc(OC)c(OC)c2CC)ccc(OC)c1OC (stereo not drawn) [TCMDC-132065] | 107.6 |
| O=C(Nc1ccc(N2CCCCC2)c(Cl)c1)c1ccco1 [TCMDC-124392] | 30.55 |
| CCN(CC)CCNc1ccnc2ccc3ccccc3c12 [TCMDC-131800] | 5.083 |
| Cc1cccc2nc(-c3cccc(-c4ccc(CNCc5cnn(-c6ccccc6)n5)cc4)c3)[nH]c12.O=C(O)C(F)(F)F [TCMDC-132965] | -15.5 |
| Cn1c(CN2CCC(N3CCc4cc(NC(=O)c5ccco5)ccc43)C2)cc2ccccc21 (stereo not drawn) [TCMDC-135073] | 32.96 |
| CC(C)N1CCN(C(CN2CCN(CCCOc3cccc4ccccc34)CC2)c2ccc(F)cc2)CC1 (stereo not drawn) [TCMDC-135494] | 68.95 |
| COc1ccc(NC(=O)/C=C/c2ccc(Cl)c(C(F)(F)F)c2)cc1OCCN(C(C)C)C(C)C [TCMDC-139646] | -39.1 |
| O=C(/C=C/c1ccc(Cl)c(Cl)c1)NCCCCCN1CCC(NC(=O)Nc2ccc(C(F)(F)F)cc2)CC1 [TCMDC-135723] | -19.76 |
| COCCNCc1ncsc1-c1ccc2c(Nc3cc(O)ccc3C)ccnc2c1 [TCMDC-138465] | -33.69 |
| CCN(CC)CCCNC(=O)/C(=C/C=C/c1cc2cc(Cl)c(Cl)cc2[nH]1)OC [TCMDC-139008] | 50.29 |
| CN(C)Cc1ccc(-c2cccc(NC(=O)c3cccc(Cl)c3)c2)cc1 [TCMDC-132644] | -4.056 |
| CCCC(C)Nc1nc(C)cc(N[C@@H](Cc2ccccc2)C(=O)Nc2ccccc2)n1 (stereo partly drawn) [TCMDC-134767] | -30.62 |
| CC(=O)c1ccc(S(=O)(=O)N2CCC(C(=O)Nc3ccccc3N3CCCC3)CC2)cc1 [TCMDC-125467] | -11.47 |
| CC(=O)c1cccc2c(NC(=O)Nc3ccc4nccc(N5CCN(C)CC5)c4c3)cccc12 [TCMDC-139345] | -42.22 |
| CN1CCN(c2ccc(Nc3ncc(Cl)c(Nc4cccnc4C(N)=O)n3)cc2)CC1 [TCMDC-134164] | -84.83 |
| N#Cc1ccc(-c2ccc(C(=O)NCCCCN3CCC(c4ccc5c(c4OCC(N)=O)CCCC5)CC3)nc2)cc1 [TCMDC-135212] | 23.96 |
| C=CC[C@H](C[C@H](O)[C@H](Cc1ccccc1)NC(=O)c1nn(-c2ccccc2)nc1C)C(=O)NC1CCCCC1 [TCMDC-141422] | -47.48 |
| Cc1nnsc1C(=O)Nc1cccc(-c2ccc(-c3nc4ccc(F)cc4[nH]3)cc2)c1 [TCMDC-137082] | 79.62 |
| CN(C)c1cccc(NC(=O)NC2N=C(c3ccccc3)c3ccccc3N(CC(=O)N(C)c3ccccc3)C2=O)c1 (stereo not drawn) [TCMDC-131985] | 33.13 |
| FC(F)(F)c1cccc(Nc2nc(-c3ccccc3)nc3ncccc23)c1 [TCMDC-125597] | 73.35 |
| CCCCCc1cnc2nc(N)nc(N)c2c1 [TCMDC-137922] | -4.326 |
| COc1ccc(-c2cccc(CNC3CCN(CC4Cn5c(=O)ccc6ccc(F)c4c65)CC3)c2)cc1 (stereo not drawn) [TCMDC-134414] | -11.45 |

| SMILES | % Inhibition [%] |
| --- | --- |
| NCc1ccc(Nc2nccc(Nc3ccc(-c4ccccc4)cc3)n2)cc1 [TCMDC-136004] | 25.82 |
| Cc1cccc2nc(-c3ccc(-c4cccc(CN5CCCC5CN)c4)s3)[nH]c12.O=C(O)C(F)(F)F (stereo not drawn) [TCMDC-132997] | 41.54 |
| Cc1ccc(-c2nc(NC(=O)Nc3ccc(C(F)(F)F)cc3)sc2C)cc1Cl [TCMDC-125584] | 10.27 |
| Cc1nc(N2CCC(C)CC2)c2c3c(sc2n1)CCCC3 [TCMDC-125646] | 3.329 |
| O=C(Nc1ccc(F)c(Cl)c1)c1cc([N+](=O)[O-])cc2cn[nH]c12 [TCMDC-123694] | -9.121 |
| N#Cc1ccc2c(c1)CCN(CCC1CCC(NC(=O)/C=C/c3ccc4ccccc4c3)CC1)CC2 (stereo not drawn) [TCMDC-139779] | -26.43 |
| COc1ccc(NC(=O)c2ccc(-c3cc(NC(=O)c4ccnc(N5CCCC5)c4)ccc3C)s2)cc1N1CCN(C)CC1 [TCMDC-136373] | 32.31 |
| CC(=O)Nc1nc(C(=O)Nc2ccc(-c3cccc(-c4nc5ccccc5[nH]4)c3)cc2)cs1 [TCMDC-137120] | 25.25 |
| CN(C)C(=O)CC(=O)NCc1c(Cl)cccc1Cl [TCMDC-131769] | -6.865 |
| COc1ccc2c(N/N=C/c3cccc([N+](=O)[O-])c3)cc(C)nc2c1 [TCMDC-142089] | 108 |
| CN1CCN(c2cc3c(cc2Cl)CCN3C(=O)Nc2ccc(NC(=O)c3ccc(C(F)(F)F)cc3)cc2)CC1 [TCMDC-139270] | -10.1 |
| O=C1OC2(CCN(Cc3cccc(-c4ncc[nH]4)c3)CC2)CN1CCNCc1ccccc1 [TCMDC-136733] | -38.21 |
| O=C(/C=C/c1ccc(Cl)c(Cl)c1)NCCCCCN1CCC(NC(=O)Nc2ccc(Oc3ccccc3)cc2)C1 (stereo not drawn) [TCMDC-139528] | -43.31 |
| Cc1cc(C(=O)CN2C(=O)NC3(CCOc4ccccc43)C2=O)c(C)n1Cc1ccco1 (stereo not drawn) [TCMDC-125252] | 14.93 |
| CN1CCc2cc(CN3CC4(C)CC3CC(C)(C)C4)c(O)cc2C(c2ccccc2)C1 (stereo not drawn) [TCMDC-131903] | -50.67 |
| CCn1c(-c2nonc2N)nc2c(-c3cccc(NC(=O)NC45CC6CC(CC(C6)C4)C5)c3)ncc(OCCCN)c21 [TCMDC-136246] | 20.74 |
| CNS(=O)(=O)c1ccc2c(c1)nc(C1CCN(CC3CCC(NC(=O)/C=C/c4ccc(Cl)c(Cl)c4)CC3)CC1)n2C (stereo not drawn) [TCMDC-140374] | 8.841 |
| Nc1c2ccccc2nc2cc([N+](=O)[O-])ccc12 [TCMDC-132031] | 75.87 |
| O=C(Nc1ccc(Cl)cc1)Nc1cccc(-c2cccc(-c3nc4ccccc4[nH]3)c2)c1 [TCMDC-133178] | -4.164 |
| COc1cc(CC2c3cc(O)c(Cl)cc3CCN2C)c(OC)cc1C (stereo not drawn) [TCMDC-137434] | 71.2 |
| COc1ccc(CNCc2ccc(-c3ccc(-c4nc5ccccc5[nH]4)cc3)cc2)cc1.O=C(O)C(F)(F)F [TCMDC-132730] | 80.88 |
| O=C(Cn1c(CCc2cccc(F)c2F)cc(=O)c2ccccc21)N(Cc1ccc(-c2ccc(C(F)(F)F)cc2)cc1)C1CCN(CCO)CC1 [TCMDC-141226] | 84.4 |
| COc1ccc(-c2nc(NC(=O)CSc3ccccc3)sc2C)cc1 [TCMDC-123814] | 23.99 |

| SMILES | % Inhibition [%] |
| --- | --- |
| O=C(NCc1ccccc1)C1Cc2c([nH]c3ccc(Br)cc23)C2(CCN(Cc3ccccc3)CC2)N1 (stereo not drawn) [TCMDC-141183] | 77.73 |
| CNC(=O)c1cc(Nc2nnc(-c3ccc(C)c(S(=O)(=O)NC4CCCCC4)c3)c3ccccc23)ccc1OC [TCMDC-125661] | -9.997 |
| Cn1nc(-c2ccc(NC(=O)Nc3cc(C(F)(F)F)ccc3F)cc2)c2cnc(NCCc3cnc[nH]3)nc21 [TCMDC-141621] | 12.4 |
| CCN(CCCN1CCCCC1)c1cc(C)nc(Nc2cc(C(F)(F)F)ccc2C)n1 [TCMDC-132448] | 19.94 |
| CCC(C)C(COC(=O)c1cc(OC)c(OC)c(OC)c1)N(C)CCN(C)C(COC(=O)c1cc(OC)c(OC)c(OC)c1)C(C)CC (stereo not drawn) [TCMDC-131453] | 2.796 |
| CCN(Cc1ccccc1)C1CCN(Cc2cc(Br)ccc2O)CC1 [TCMDC-123661] | 1.171 |
| O=C(Nc1cccc(CN2CCCN(Cc3cccc(Cl)c3)CC2)c1)c1ccc(-c2ccccc2)cc1 [TCMDC-141837] | -76.33 |
| O=[N+]([O-])c1cc(/C=N/Nc2nc3ccccc3[nH]2)ccc1O [TCMDC-139076] | 6.997 |
| COc1ccccc1-n1ccnc1SCC(=O)Nc1cccc(C(F)(F)F)c1 [TCMDC-123546] | 51.1 |
| Cc1cc(NN=Cc2ccc(F)cc2)c2cccc(C)c2n1 [TCMDC-142082] | 83.37 |
| c1ccc2[nH]c(Nc3ccc(Nc4nc5ccccc5[nH]4)cc3)nc2c1 [TCMDC-131951] | -2.479 |
| Cc1ccc(NC(=O)c2ccc(Cl)cc2)cc1-c1ccc(C(=O)Nc2ccncc2)cc1 [TCMDC-133698] | -1.939 |
| O=c1[nH]nc(-c2ccc(N3CCCC3)c([N+](=O)[O-])c2)c2ccccc12 [TCMDC-123666] | 91.56 |
| CC[C@H]1CN2CC[C@H]1C[C@H]2[C@H](O)c1cc(N2CCCC2)nc2ccc(OC)cc12 [TCMDC-141217] | -33.27 |
| COc1ccc2nccc([C@@H](O)CN3CCC(NCCOc4ccccc4[N+](=O)[O-])CC3)c2c1 [TCMDC-140711] | 39.45 |
| CCOC(=O)c1cncc(/C=C/c2cc(C)cnc2N)c1 [TCMDC-134321] | 18.35 |
| COc1cc2nc(N(C)Cc3cc4c(Cl)cccc4s3)nc(N)c2cc1OC.Cl [TCMDC-131890] | 62.52 |
| CCc1ccc(CN(CCCOc2cccc(CC(=O)NCc3cnc[nH]3)c2)Cc2ccc(-n3ccnc3)cc2)cc1 [TCMDC-134288] | 15.75 |
| CC(CN(C)C)C(=O)Nc1cccc(-c2ccc(-c3nc4cc(F)ccc4[nH]3)s2)c1 (stereo not drawn) [TCMDC-137114] | -16.25 |
| CC1CCc2c(C(=O)Nc3c(F)cc(F)cc3Br)csc2C1 (stereo not drawn) [TCMDC-125219] | 6.238 |
| Cc1ccc(Cn2ncc(N3CCNCC3)c(Cl)c2=O)cc1NC(=O)Nc1ccc(-c2ccccc2)cc1 [TCMDC-141921] | 40.54 |
| CN1CCCN(Cc2ccc(-c3ccc(NS(=O)(=O)c4cccc5cccnc45)cc3)cc2)CC1 [TCMDC-136478] | 98.81 |
| COc1ccc(CNc2nccc3ccc(-c4ccc(N)nc4)cc23)cc1 [TCMDC-133418] | 62.64 |
